FMDV inh – High Throughput Screening for Foot and Mouth Disease Virus Antivirals. FMDV antiviral cell-based qHTS. Potency, µM (highest dose often 57.9 µM), inactives show at the highest dose activity change, negative = inhibition, hits mostly inhibitors. actives 1.2% (n = 410,000); calls by dose curve; tested in HEK293T cells; further: read-out not given here; potency means the concentration at half of the fitted maximal effect; nearly all actives have a fitted effect of over 45% in size
Vaccinia Venus – qHTS for Stage-Specific Inhibitors of Vaccinia Orthopoxvirus: Venus Reporter Primary qHTS | Vaccinia virus Venus reporter expression, fluorescence | Potency, µM (highest dose often 36.5 µM), without a hit: at the highest dose activity change, negative = inhibition, most hits filed as inhibitors | actives 0.46% (n = 330,000); calls by dose curve; tested in A549 cells; further: potency means the concentration at half of the fitted maximal effect; nearly all actives have a fitted effect of over 30% in size
HCV inhibitor – qHTS Assay for Inhibitors of Hepatitis C Virus (HCV). Huh7.5.1 HCVcc-Cre infection, luciferase reporter, 44 h. actives 3.4% (n = 340,000). Potency, µM (titrated, usually from 41.8 µM), for the others: top-dose activity change, negative = inhibition, usual class: inhibitors; further: potency means the concentration at half of the fitted maximal effect
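Antiviral activity was scored by luciferase reporter output from cells infected with HCVcc-Cre (~0.5 moi) in presence of compound, 44 h infection period, cells seeded 1,000/well 4 h prior.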
Vaccinia mCherry – qHTS for Stage-Specific Inhibitors of Vaccinia Orthopoxvirus: mCherry Reporter Primary qHTS. Vaccinia virus mCherry reporter infection, fluorescence. Potency, µM (titrated, usually from 36.5 µM), for inactives: at the highest dose activity change, negative = inhibition, hits mostly inhibitors. actives 0.63% (n = 310,000). AID 720579, 2013; calls by dose curve; tested in A549 cells; further: potency means the concentration at half of the fitted maximal effect; nearly all actives have a fitted effect of over 35% in size
FBPA Giardia inh – qHTS Assay for Inhibitors of Fructose-1,6-bisphosphate Aldolase from Giardia Lamblia. A8B2U2. purified Giardia FBPA. Potency, µM (doses to about 59.6 µM), without a hit: at the highest dose activity, negative = inhibition, usual class: inhibitors. actives 0.71% (n = 290,000). AID 2451, 2010; further: potency means the concentration at half of the fitted maximal effect; nearly all actives have a fitted effect of over 55% in size
Target sequence (A8B2U2 whole entry, looked up): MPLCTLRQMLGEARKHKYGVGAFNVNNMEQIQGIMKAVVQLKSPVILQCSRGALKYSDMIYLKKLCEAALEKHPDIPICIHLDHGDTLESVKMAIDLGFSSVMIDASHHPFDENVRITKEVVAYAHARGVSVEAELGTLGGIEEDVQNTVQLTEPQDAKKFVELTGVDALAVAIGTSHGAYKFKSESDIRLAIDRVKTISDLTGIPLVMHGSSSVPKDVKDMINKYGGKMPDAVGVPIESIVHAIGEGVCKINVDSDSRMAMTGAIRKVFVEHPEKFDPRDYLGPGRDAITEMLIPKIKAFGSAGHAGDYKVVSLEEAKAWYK
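40 nM FBPA preincubated 10 min at RT with compound (up to 57.5 uM final), then substrate plus GAPDH/TPI/NAD/arsenate coupling and diaphorase/resazurin added. Fluorescence read after 20 min at RT, 525/598 nm.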
HCMV inh – qHTS Assay for inhibitors of the human cytomegalovirus (HCMV). HFF cells, HCMV-luciferase reporter, 72 h; hits give low values. activity change, negative = inhibition, % at 57.5 µM. actives 4.5% (n = 410,000); in the data active means activity change below about -60%; inconclusive means no clear call, values can overlap the other calls; inactive means above about -39%
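Compounds were evaluated in HFFs infected with an HCMV luciferase reporter virus (MOI 1 PFU/cell). Luciferase in lysates collected 72 h post infection served as the replication measure.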
* hit, by the source's call; ! = not confirmed by another sample; [ ] = another dose, or the depositor's remark. Compounds with a hit are over-represented: about 7.5% of the library has one in this group of screens. Unless noted, the call rests on the fitted dose curve; in most records, active means well fitted curve in the direction sought with a large enough effect; inconclusive means small, poorly fitted or top-dose-only effect, or another doubt; inactive means no such curve, though single readings can be large; an effect the other way counts as inactive or inconclusive. On the % scale 0 is the no-effect control and ±100 the full control effect.

For COc1ccc(OC)c(-c2cc(C3CCN(c4ncccc4[N+](=O)[O-])CC3)[nH]n2)c1 the results were FMDV inh inconclusive, Vaccinia Venus inconclusive, HCV inhibitor 11µM*, Vaccinia mCherry inconclusive, FBPA Giardia inh -9% and HCMV inh -29.
For COC(=O)[C@@H]1C[C@@]2(Br)c3ccccc3N(S(=O)(=O)c3ccccc3)[C@H]2N1C(=O)OC the results were FMDV inh 4%, Vaccinia Venus -8%, HCV inhibitor 5%, Vaccinia mCherry -4% and HCMV inh 0.
`COc1cc(F)ccc1-c1cc(C(=O)Nc2ccc(C)c(NS(C)(=O)=O)c2)[nH]n1` gave FMDV inh 25µM*, Vaccinia Venus -7%, Vaccinia mCherry inactive and HCMV inh -38.
For CC(NC(=O)CSC1=NCCS1)c1ccccc1 (stereo not drawn) the results were FMDV inh 0%, Vaccinia Venus -6%, HCV inhibitor 6%, Vaccinia mCherry -2%, FBPA Giardia inh 0% and HCMV inh -76*.
Screening Cc1cccc(Cn2ccc(-c3ccc(Cl)cc3)c(C#N)c2=O)c1 returned FMDV inh -16%, Vaccinia Venus 12%, HCV inhibitor -6%, FBPA Giardia inh 4% and HCMV inh -38.
CCc1ccc(CNC(=O)CCCn2ccc3cc(S(=O)(=O)N4CCCC4)ccc32)cc1 was read as FMDV inh -32%, Vaccinia Venus inconclusive, Vaccinia mCherry inconclusive and HCMV inh -89*.
For COc1ccc(-c2nn(-c3ccccc3)cc2/C=N/Nc2cccc(C(=O)O)c2)cc1 the results were FMDV inh 49%, Vaccinia Venus -6%, HCV inhibitor -33%, Vaccinia mCherry inactive, FBPA Giardia inh -5% and HCMV inh -61*.
For Cc1ccsc1/C=N/N1CCN(c2ccccn2)CC1 the results were FMDV inh 8%, Vaccinia Venus 8%, HCV inhibitor -27%, Vaccinia mCherry -20%, FBPA Giardia inh 3% and HCMV inh -71*.
`CC(=O)NC(Cc1cccc(F)c1)C(=O)NC1CCN(c2nnnn2-c2ccccc2)CC1` (stereo not drawn) gave FMDV inh -28%, HCV inhibitor 21%, FBPA Giardia inh 1% and HCMV inh -10.
Screening C#CCSc1nnc(-c2ccc(O)cc2)o1 returned FMDV inh 21%, Vaccinia Venus -22%, HCV inhibitor 8%, Vaccinia mCherry -6%, FBPA Giardia inh 7% and HCMV inh -18.
For COc1cccc(NC(=O)c2cccc(NC(=O)c3ccco3)c2)c1 the results were FMDV inh 6%, Vaccinia Venus -12%, Vaccinia mCherry 0% and HCMV inh inconclusive.
Screening Cn1nnc2cc(NC(=O)Nc3cccc(Cl)c3)ccc21 returned FMDV inh 31%, HCV inhibitor 0%, FBPA Giardia inh -7% and HCMV inh -102*.
Screening COc1ccc(Cn2c(=O)[nH]c3cc(C(=O)N4CCN(c5ccccc5F)CC4)ccc3c2=O)cc1 returned FMDV inh -10%, Vaccinia Venus 0%, HCV inhibitor inconclusive, Vaccinia mCherry -6%, FBPA Giardia inh 0% and HCMV inh -14.
For CCOc1ccc(NCc2nnc(SCC(=O)Nc3nc(-c4ccccc4)cs3)n2-c2ccccc2)cc1 the results were FMDV inh -15%, Vaccinia Venus inconclusive, HCV inhibitor 7%, Vaccinia mCherry 11µM*, FBPA Giardia inh 0% and HCMV inh -27.
For CC(C)(C)Cc1nnc(NS(=O)(=O)c2ccc([N+](=O)[O-])cc2)s1 the results were FMDV inh 15%, Vaccinia Venus -15%, HCV inhibitor -1%, Vaccinia mCherry -14%, FBPA Giardia inh inconclusive and HCMV inh -3.
For O=C(NC1=NCCS1)c1ccccc1Cl the results were FMDV inh 20%, Vaccinia Venus -4%, HCV inhibitor 4%, Vaccinia mCherry -3%, FBPA Giardia inh 7% and HCMV inh 76.
Screening O=C(O)c1ccccc1NC(c1ccccc1)c1ccc2cccnc2c1O (stereo not drawn) returned FMDV inh inconclusive, Vaccinia Venus inconclusive, HCV inhibitor inconclusive, Vaccinia mCherry 8.9µM* and HCMV inh -31.
CCCCC/C=C/C1=CC(=O)C[C@H](c2ccc(OC)cc2)C1 was read as FMDV inh -7%, Vaccinia Venus -20%, HCV inhibitor 0%, Vaccinia mCherry -17% and HCMV inh 8.
`CCCNC(=O)[C@H]1[C@H](CO)[C@H]2Cn3c(ccc(-c4ccc(F)cc4)c3=O)[C@@H]1N2C(=O)NC(C)C` gave HCMV inh -12.
Screening CCOC(=O)c1ccc(Nc2cc(C)nc(-c3ccccc3)n2)cc1 returned FMDV inh -22%, Vaccinia Venus inconclusive, HCV inhibitor inconclusive, Vaccinia mCherry inconclusive, FBPA Giardia inh -12% and HCMV inh -76*.
`Nc1ccn(C2OC(CO)C(O)C2O)c(=O)n1` (stereo not drawn) gave FMDV inh 3%, Vaccinia Venus -26%, Vaccinia mCherry 0.089µM*! and FBPA Giardia inh 1%.
`COc1ccc(C(=O)Nc2ccc(OCC(=O)N3CCOCC3)cc2)c(OC)c1OC` gave FMDV inh 0%, Vaccinia Venus 3%, HCV inhibitor 16%, Vaccinia mCherry -15%, FBPA Giardia inh 2% and HCMV inh 57.
`COc1cc(C=C2NC(=O)NC2=O)ccc1O` gave FMDV inh -1%, Vaccinia Venus -16%, Vaccinia mCherry -16% and HCMV inh -31.
C=CCNCCOCCOc1ccccc1-c1ccccc1 was read as FMDV inh -8%, Vaccinia Venus -19%, HCV inhibitor -11%, Vaccinia mCherry inconclusive, FBPA Giardia inh 19% and HCMV inh inconclusive.
Screening Cc1cccc(C(=O)N[C@H](C(=O)Nc2nc(C)cs2)C(C)C)c1 returned FMDV inh -10%, Vaccinia Venus -5%, HCV inhibitor -4%, Vaccinia mCherry -13%, FBPA Giardia inh 2% and HCMV inh 47.
Cc1occc1-c1nnc(SCC(=O)Nc2nc(C(C)(C)C)cs2)o1 was read as FMDV inh -23%, Vaccinia Venus inconclusive, HCV inhibitor inconclusive, Vaccinia mCherry inconclusive, FBPA Giardia inh 1% and HCMV inh -69*.
COc1ccc(N2CCN(c3nc(NCCc4ccc(OC)c(OC)c4)nc(OC)n3)CC2)cc1 was read as FMDV inh 25µM*, Vaccinia Venus inconclusive, HCV inhibitor 11µM*, Vaccinia mCherry -27%, FBPA Giardia inh -9% and HCMV inh -90*.
`Cc1ccc(NS(=O)(=O)c2ccccc2)c(NS(=O)(=O)c2ccccc2)c1` gave FMDV inh -3%, Vaccinia Venus -8%, HCV inhibitor 14%, Vaccinia mCherry -3% and HCMV inh -2.

High-throughput results deposited in PubChem by National Center for Advancing Translational Sciences (NCATS).
